Source: PubChem BioAssay
Only some compounds are listed: those with a hit (about 1.7% of all), similar ones and a draw of the others.
Neddyl block = blocks human cullin neddylation. 360,000 tested, 0.58% active. inhibition, % at 25 µM. P61081+Q13564. TR-FRET cullin neddylation, biochemical; in the data active = inhibition above about 36%
Target sequence (P61081 whole entry, looked up): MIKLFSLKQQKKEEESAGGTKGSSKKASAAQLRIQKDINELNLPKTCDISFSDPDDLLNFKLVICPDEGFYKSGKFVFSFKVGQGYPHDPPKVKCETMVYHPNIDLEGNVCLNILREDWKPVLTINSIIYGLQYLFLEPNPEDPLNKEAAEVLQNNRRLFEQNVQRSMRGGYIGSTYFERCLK
Target sequence (Q13564 whole entry, looked up): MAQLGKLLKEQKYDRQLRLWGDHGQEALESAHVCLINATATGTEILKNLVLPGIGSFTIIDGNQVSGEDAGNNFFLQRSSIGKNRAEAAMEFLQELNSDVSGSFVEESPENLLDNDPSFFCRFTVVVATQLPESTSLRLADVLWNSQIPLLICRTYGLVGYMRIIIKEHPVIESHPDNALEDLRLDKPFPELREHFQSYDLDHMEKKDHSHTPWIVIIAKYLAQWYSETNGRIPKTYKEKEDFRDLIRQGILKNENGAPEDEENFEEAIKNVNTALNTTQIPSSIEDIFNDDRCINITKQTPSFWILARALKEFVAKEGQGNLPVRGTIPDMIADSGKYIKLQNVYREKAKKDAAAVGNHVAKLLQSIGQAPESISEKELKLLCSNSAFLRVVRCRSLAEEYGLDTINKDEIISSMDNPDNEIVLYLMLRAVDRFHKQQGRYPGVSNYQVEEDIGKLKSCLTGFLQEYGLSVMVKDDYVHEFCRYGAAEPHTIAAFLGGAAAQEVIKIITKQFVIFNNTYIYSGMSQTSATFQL
SUMO1 PPI mod = alters human SUMO1 binding to SIM partners; P63165; SUMO1 binding to a labelled peptide, TR-FRET, 1 h; inhibition, % at 20 µM; 360,000 tested, 0.33% active; AID 602429; in the data active = inhibition above about 37%
ATG4B inhibitor = inhibitors of human ATG4B cysteine protease | 340,000 tested, 0.51% active | ATG4B cleavage of LC3-PLA2, NBD-HPC fluorescence, 1 h | inhibition, % at 8.33 µM | AID 504462 | Q9Y4P1; in the data active = inhibition above about 40%
Rin1-Abl PPI inh = blocks binding of human Rin1 to Abl; inhibition, % at 7.35 µM; 360,000 tested, 0.4% active; TR-FRET Rin1/Abl binding, biochemical; in the data active = inhibition above about 5%, passing the limit was not always enough
Rin1 Abl conf = Rin1-Abl interaction inhibition confirmation | TR-FRET Rin1-Abl binding, purified proteins | 1,300 tested, 49% active | AID 602124 | inhibition, % at 7.35 µM | shares compounds with Rin1-Abl PPI inh
GFP quencher = quenches GFP fluorescence, counter-screen for Rin1-Abl inhibitors | shares compounds with Rin1-Abl PPI inh | inhibitors/quenchers counterscreen | inhibition, % at 6.75 µM | 1,300 tested, 8.5% active;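 also: ABL1-eGFP fusion protein alone without its partner RIN1-SBP; 0% = protein with vehicle and 100% = wells lacking protein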
GFP quench DR = GFP fluorescence interference dose response; IC50, µM; shares compounds with Rin1-Abl PPI inh; GFP fluorescence interference/quenching counterscreen; 230 tested, under 10 active; call rule not given here;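 also: ABL1-eGFP fusion protein alone without its RIN1 binding partner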
Active calls of the source: *; / = no result given. Rule as the data show it, unless noted: active = inhibition above about 6.5%; inactive = the rest.

SMILES | Neddyl block | SUMO1 PPI mod | ATG4B inhibitor | Rin1-Abl PPI inh | Rin1 Abl conf | GFP quencher | others
CCOC(=O)CCCCCC(=O)Nc1ccc2c(c1)C(=O)N([C@@H](C)CO)C[C@@H](C)[C@H](CN(C)C(=O)Nc1ccccc1)OCCCC[C@H](C)O2 | -2 | -3 | / | 16* | 18* | 1 | GFP quench DR=>68
O=C(Nn1cnc2ccccc2c1=O)c1ccc(Br)cc1 | -3 | 2 | 4 | 13* | -1 | -1
CN1CCc2cccc3c2[C@@H]1Cc1ccc(O)c(O)c1-3 | 9 | 4 | 1 | 17* | 12* | 13*
COc1ccc(Br)cc1C(=O)Nc1ccccc1N1CCCC1 | 9 | -1 | -3 | 6.6* | -2 | 1
CC(C)C(=O)N1C2CCC1CC(O)(c1ccc(F)cc1)C2 (centres undefined) | 13 | -1 | -14 | 7.0* | 1 | 1
COCCNC(=O)C1(C)CCCN(Cc2ccc(Cl)nc2)C1 (centres undefined) | 6 | 1 | / | -2 | / | /
CCn1cc(CN2CCC(C(=O)Nc3cccc(-c4cccc(F)c4)c3)CC2)cn1 | 11 | -1 | -3 | 1 | / | /
CC1CN(c2nc3ccccn3c(=O)c2/C=C(\C#N)S(=O)(=O)c2ccccc2)CC(C)O1 (centres undefined) | -28 | -17 | -8 | -9 | / | /
C[C@H](CO)N1C[C@H](C)[C@@H](CN(C)Cc2ccc(-c3ccccc3)cc2)Oc2c(NS(=O)(=O)c3cn(C)cn3)cccc2C1=O | 0 | 5 | -16 | 36* | 29* | -2
COc1ccccc1CNC(=O)c1cc(-c2cc(F)ccc2OC(C)C)n[nH]1 | 6 | 4 | / | 0 | / | /
CCCCCCCC[n+]1cccc2c3ccccc3ccc21 | / | -28 | -4 | -6 | / | /
CCOC(=O)C1(C)CCCN(C(=O)c2c(-c3ccccc3)noc2C)C1 (centres undefined) | 4 | -7 | / | -1 | / | /
COc1cc(NC(=O)C2(C)CCCN2C)cc(OC)c1OC (centres undefined) | 16 | -2 | / | 2 | / | /
COc1ccc(OC)c(NC(=O)Nc2nc(C(C)N)cs2)c1 (centres undefined) | 3 | 0 | / | 1 | / | /
CCOc1ccc(Br)cc1S(=O)(=O)NCC(c1ccc(OC)cc1)N1CCOCC1 (centres undefined) | 10 | 2 | -11 | 2 | / | /
O=C(Nc1nc(-c2cc(Cl)sc2Cl)cs1)c1ccc(Br)s1 | 24 | -1 | 2 | 6.0* | -1 | 0
Cc1cccc(OCc2nnc3n2CCCCC3)c1 | -4 | -2 | 8 | 8.0* | -2 | -2
CC1(C2CC2)NC(=O)N(CC(=O)N2CCN(c3cccc(C(F)(F)F)c3)CC2)C1=O (centres undefined) | 1 | 3 | -12 | 8.6* | -2 | 1
CCCCC(c1nc2ccccc2[nH]1)n1c(-c2ccccc2)nc2ccccc21 (centres undefined) | -41 | -1 | / | 3 | / | /
COc1cnc(-c2ccccn2)nc1Oc1ccc(Cl)cc1 | -3 | -4 | 4 | 6.8* | 6 | 1
O=S(=O)(CCNCc1ccco1)NC1CCCCC1 | -5 | 4 | / | 1 | / | /
COC(=O)c1c(C)nc(C)c2c(=O)oc3ccccc3c12 | 4 | 1 | -8 | 15* | 38* | -1 | GFP quench DR=>68
Cc1c(F)cccc1NC(=O)CCCCCC1NC(=O)NC1C (centres undefined) | 9 | 1 | 6 | 86* | 98* | -1 | GFP quench DR=>68
C=CCNc1ncnc2c1ncn2[C@H]1CN(Cc2ccc(-c3ccccc3)cc2)C[C@@H](CO)O1 | 1 | -7 | / | 19* | 17* | 0 | GFP quench DR=>68
O=C(CCNC(=O)c1ccc(Br)cc1)NCc1ccncc1 | 2 | -1 | 1 | 10* | 3 | 1
SMILES | Neddyl block | SUMO1 PPI mod | ATG4B inhibitor | Rin1-Abl PPI inh | Rin1 Abl conf | GFP quencher | others
O=C(N/N=C/c1ccc2c(c1)OCO2)C(=O)Nc1ccccc1Cl | 17 | 1 | 2 | -4 | / | /
COCCN(CCOC)Cc1cc(=O)oc2ccc3ccccc3c12 | -5 | -24 | / | -5 | / | /
Cc1ccc(C(=O)N[C@H](C(=O)Nc2cc(Cl)cc(Cl)c2)C(C)C)cc1 | -5 | 5 | 2 | 5.8* | -1 | -1
CN(C)c1ncnc2c1ncn2[C@H]1CN(Cc2ccc(-c3ccccc3)cc2)C[C@@H](CO)O1 | 5 | -5 | / | 20* | 15* | -2
CCOC(=O)C1(C)CCCN(C(=O)COc2ccccc2)C1 (centres undefined) | 0 | 3 | / | 0 | / | /
Cc1cc(=O)oc2cc(OCC(=O)N3CCOCC3)ccc12 | 11 | -3 | -14 | -3 | / | /
COC(=O)[C@@]12C[C@@H](CC(=O)N3CCOCC3)C(=O)N(Cc3cccc4ccccc34)C1=CCC(C)(C)C2 | 0 | 5 | / | / | / | /
CCCCC(C(=O)NC1CCCC1)N(Cc1ccccc1)C(=O)c1snc(C(N)=O)c1N (centres undefined) | 22 | -9 | 3 | 3 | / | /
COc1ccc(CSC(=N)N)cc1[N+](=O)[O-] | -13 | -14 | -9 | 1 | / | /
C[C@@H]1CN([C@@H](C)CO)C(=O)c2cc(Br)cnc2O[C@@H]1CN(C)S(C)(=O)=O | 6 | 0 | / | 3 | / | /
CC[C@]12c3[nH]c4ccc(OC)cc4c3CCN1C(=O)C(CC(=O)NCC13CC4CC(CC(C4)C1)C3)C[C@@H]2C(=O)N1CCN(C(=O)c2ccco2)CC1 (some centres undefined) | 4 | 2 | -17 | 54* | 59* | 2 | GFP quench DR=>68
COc1cccc2c3cccc(OC)c3c3[nH]cnc3c12 | 21 | -102 | -11 | 33* | 29* | 0 | GFP quench DR=>68
CC(=O)c1ccc(OCC(O)CN2CCN(c3ccccn3)CC2)cc1 (centres undefined) | -2 | 9 | 1 | 9.3* | -1 | 0
COc1ccc(C(=O)CC(C#N)c2ccc3c(c2)OCO3)cc1OC (centres undefined) | -16 | -1 | / | 11* | -3 | 0
O=C(CNCc1ccccc1Cl)NCc1ccco1 | 3 | -3 | -6 | 0 | / | /
OC[C@@H]1CN(Cc2ccc(-c3ccccc3)cc2)C[C@H](n2cnc3c(NC4CCC4)ncnc32)O1 | 5 | -3 | / | 18* | 24* | -1 | GFP quench DR=>68
Cc1ccc(N2CCN(C(C(=O)Nc3c(C)cccc3C)c3cccc(F)c3)CC2)cc1 (centres undefined) | -4 | 4 | / | / | / | /
COc1cc2cc(C(=O)N/N=C/c3ccccc3Cl)[nH]c2cc1OC | / | 6 | -29 | 2 | / | /
